This is a sample that favours compounds with a hit; in the whole collection about 2.7% have one here.
ERa SRC1 inh = blocks coactivator binding to human estrogen receptor alpha. P03372. TR-FRET ER-alpha LBD / SRC-1 peptide, estradiol-bound. inhibition, % at 25.6 µM. 86,000 tested, 1.7% active. AID 629; in the data active means inhibition above about 50%
Target sequence (P03372 whole entry, looked up, the tested form may be a part): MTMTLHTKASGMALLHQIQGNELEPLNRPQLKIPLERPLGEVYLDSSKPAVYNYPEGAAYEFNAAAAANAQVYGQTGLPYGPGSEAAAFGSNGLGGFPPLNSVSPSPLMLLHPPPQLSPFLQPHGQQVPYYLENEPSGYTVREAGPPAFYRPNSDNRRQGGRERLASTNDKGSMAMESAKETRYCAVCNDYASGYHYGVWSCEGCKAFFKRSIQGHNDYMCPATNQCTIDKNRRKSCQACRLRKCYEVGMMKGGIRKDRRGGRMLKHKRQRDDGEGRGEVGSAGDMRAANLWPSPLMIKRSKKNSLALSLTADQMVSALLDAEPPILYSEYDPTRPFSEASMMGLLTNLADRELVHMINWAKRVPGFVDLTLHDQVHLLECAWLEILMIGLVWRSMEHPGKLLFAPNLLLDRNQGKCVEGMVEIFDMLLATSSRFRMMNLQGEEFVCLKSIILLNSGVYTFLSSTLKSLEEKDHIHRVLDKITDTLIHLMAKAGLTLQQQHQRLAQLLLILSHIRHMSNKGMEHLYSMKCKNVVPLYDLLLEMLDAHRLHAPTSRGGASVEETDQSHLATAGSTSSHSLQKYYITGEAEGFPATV
MRP reversal = compounds reversing MRP-mediated drug resistance. H69AR cells + 2 uM doxorubicin, CellTiter-Glo, 72 h. differential viability (reversal), % at 10 µM. 85,000 tested, 0.04% active. AID 602;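 active means viability drop by adding the cancer drug above about 55%, with treated viability meeting a 40% cutoff, limit read from the data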;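 further: larger differential means the compound sensitizes cells more to doxorubicin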
ERa SRC1 pot = enhances coactivator binding to human estrogen receptor alpha; P03372; TR-FRET ERalpha-LBD/SRC-Cy5 coactivator binding, 2 h; 100 = basal binding, no effect; coactivator binding (% of control), % at 25.6 µM; 86,000 tested, 1.3% active; in the data active means activity above about 200%;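 further: binding measured in presence of low estradiol as agonist stimulus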
MRP1 act = activators of MRP-1. 140,000 tested, 0.61% active. viability increase, % at 10 µM. H69AR cells + doxorubicin, viability rescue, CellTiter-Glo. AID 799;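 active means viability gain under doxorubicin at or above a set limit, the compound median plus 3 SD, cut at about 4.7% in these data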;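 further: MRP-1 overexpressing cells given doxorubicin 25 µM after compound pretreatment; 18-22 h compound pretreatment then 72 h with doxorubicin before readout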
ERb coact inh = blocks coactivator binding to human estrogen receptor beta; Q92731; TR-FRET ER-beta LBD / SRC1-Cy5 peptide binding; receptor agonist-loaded with 1 µM estradiol; inhibition, % at 25.6 µM; 86,000 tested, 1.3% active; AID 633;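 active means compounds whose percent inhibition of the receptor-coactivator binding signal exceeds about 50% in the single-dose screen, limit read from the data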
Hits are given with their value; 0 = inactive; - = no result shown; [ ] = dose if it differs, or a comment.

SMILES	ERa SRC1 inh	MRP reversal	ERa SRC1 pot	MRP1 act	ERb coact inh
CN(C)c1ccc(C=Nc2ccc(N(C)C)cc2)cc1	0	0	0	0	58[fluorescence artefact?]
Cc1cc(Br)ccc1NC(=O)CNC(=O)CN1C(=O)NC2(CCCCCC2)C1=O	0	0	0	7.5	0
CC(=O)c1cccc(S(=O)(=O)N2CCN(c3nc4cc(C)cc(C)c4cc3C#N)CC2)c1	0	-	0	0	58[fluorescence artefact?]
O=C(/C=C/c1cccs1)N1CCN(c2ccccc2F)CC1	-	-	-	0	-
O=C(COc1ccccc1)N1CCN(c2nnc(-c3ccccc3)c3ccccc23)CC1	0	0	0	0	0
O=C1OC(c2cccc([N+](=O)[O-])c2)C2(CCCC2)C(=O)C12CCCCC2 (centres undefined)	-	-	-	0	-
O=c1oc2c(O)c(O)cc3c(=O)oc4c(O)c(O)cc1c4c23	94[fluorescence artefact?]	0	0	0	98[fluorescence artefact?]
CCOc1ccc(S(=O)(=O)N2CCCC2)cc1	0	0	0	0	0
Cc1cc(NC(=O)CSc2nnc(-c3ccc4c(c3)OCCO4)o2)no1	0	0	327[fluorescence artefact?]	0	0
CCOc1ccc(Cn2nnc(C(=O)Nc3cc(OC)cc(OC)c3)c2N)cc1	0	0	257[fluorescence artefact?]	0	0
O=C(NCc1ccccn1)c1cn(CCc2ccccc2)nn1	0	57.0	0	0	0
CCOc1ccc(Cn2nnc(C(=O)Nc3cc(C)cc(C)c3)c2N)cc1	0	0	0	0	0
COc1cc(C(Nc2ccccn2)c2ccc3ccc(C)nc3c2O)cc(OC)c1O (centres undefined)	64[fluorescence artefact?]	0	0	0	65
COc1ccccc1NC(=O)N(Cc1cccs1)Cc1cc2cc3c(cc2[nH]c1=O)OCO3	-	-	-	0	-
CCOc1ccc2nc3c(cc2c1)CN(CCOC)C(=NCCOC)S3	0	0	483.4[fluorescence artefact?]	0	0
Fc1cccc(-c2cc3nc(-c4ccccc4)cc(N4CCC5(CC4)OCCO5)n3n2)c1	0	0	0	6.1	0
CCC(C)Sc1nc2c(cnn2-c2ccc(C)cc2)c(=O)[nH]1 (centres undefined)	0	0	526.0[fluorescence artefact?]	0	0
CCOC(=O)C1(S(=O)(=O)c2ccc(Cl)cc2)CCN(Cc2ccc(C)cc2)CC1	-	-	-	0	-
Clc1ccc(SCc2cn3ccsc3n2)cc1	0	0	366[fluorescence artefact?]	0	0
CCOc1ccc(-c2nc(C#N)c(NCC(C)C)o2)cc1	0	0	0	6.8	0
O=C(CN1CCN(Cc2ccc(Cl)cc2)C1=O)NCCCN1CCN(c2ccc(F)cc2)CC1	0	0	277[fluorescence artefact?]	0	0
N/C(=N\c1nc2ccccc2o1)NC(=O)c1ccccc1NC(=O)c1ccccc1	0	0	0	0	82
N/C(Cc1ccc([N+](=O)[O-])cc1)=N\OC(=O)c1ccc2ccccc2c1	50	0	0	0	0
Cc1cc(F)ccc1NCc1cccnc1	0	0	0	0	0
COc1ccc(-c2csc(NC(=O)c3ccc(OCC(=O)N4CCOCC4)c(OC)c3)n2)cc1OC	-	-	-	0	-
SMILES	ERa SRC1 inh	MRP reversal	ERa SRC1 pot	MRP1 act	ERb coact inh
CCOC(=O)c1c(NC(C)=O)sc2c(O)c(CN3CCN(CC)CC3)ccc12	54[fluorescence artefact?]	0	0	0	0
O=C(Nc1ccc(Cc2ccncc2)cc1)C1CCC(N2C(=O)C3C4C=CC(C4)C3C2=O)CC1 (centres undefined)	-	-	-	0	-
NC(=O)c1oc2ccccc2c1NC(=O)c1nc2ccccc2s1	0	0	492.7	0	0
C=CCn1c(=O)c(C(=O)Nc2nnc(C)s2)c(O)c2ccccc21	0	0	0	-	0
Cc1cccc(S(=O)(=O)NNC(=O)c2sc(C)nc2C)c1	-	-	-	0	-
CC1=C/C(=N\NC(=O)c2ccccc2)CC1	-	-	-	0	-
O=C(NC(=S)Nc1ccccc1N1CCCCC1)c1ccc(-c2cccc([N+](=O)[O-])c2)o1	0	0	0	8.0	0
CCn1c(=O)cc(OCC(=O)N2CCCCCC2)c2ccccc21	0	0	0	0	0
O=C(Nc1ccc(NC(=O)c2sc3ccccc3c2Cl)cc1Cl)c1ccco1	-	-	-	0	-
O=C(c1cc([N+](=O)[O-])ccc1Cl)N1c2ccccc2Sc2ccccc21	-	-	-	0	-
C=CCn1c(=O)/c(=C/c2cc(OC)c(OC)c(OC)c2)s/c1=C(/C#N)c1nc2ccccc2n1C	0	0	0	0	0
CCN1CCc2c(sc3c2c(NCc2ccco2)nc2nnnn23)C1	85[fluorescence artefact?]	0	0	0	62[fluorescence artefact?]
Cc1cc(=O)oc2cc(OCC(=O)Nc3nnc(C(C)C)s3)ccc12	0	0	488	0	0
O=C(Nc1cccc(Cl)c1Cl)c1ccncc1	54[fluorescence artefact?]	0	0	0	0
COc1ccc(N(CC(=O)NCc2ccco2)S(C)(=O)=O)cc1OC	0	0	0	0	0
Cc1cccc2c3nc4ccccc4nc3n(CCCN3C(=O)c4ccccc4C3=O)c12	-	-	-	5.2	-
Cc1nc(NCc2ccco2)c2c3c(sc2n1)CCC3	0	0	0	0	0
O=C(c1cccc(Cl)c1)N(Cc1cccs1)C1CCS(=O)(=O)C1 (centres undefined)	0	0	0	0	0
CN(CC(=O)Nc1cccc(F)c1)C(=O)CCCc1cccs1	-	-	-	0	-
O=C(CSc1nc2c(cnn2-c2ccccc2)c(=O)[nH]1)c1ccc(Cl)cc1	0	0	329.2	0	0
CCCCSc1nc2c(cnn2-c2ccc(C)c(C)c2)c(=O)[nH]1	0	0	0	0	0
Cc1ccc(S(=O)(=O)Nc2nc3ccccc3nc2NCc2ccc3c(c2)OCO3)cc1C	-	-	-	5.9	-
Cc1cccc(-n2c(SCc3ccc(C#N)cc3)nnc2-c2c[nH]c3ccccc23)c1	-	-	-	0	-
Cc1ccc2c(CSc3nc4ccccc4c(=O)n3CCCO)cc(=O)oc2c1	0	0	0	-	0
O=C(CCCCCn1c(=S)[nH]c2cc3c(cc2c1=O)OCO3)N1CCN(C(=O)c2ccco2)CC1	0	0	211[fluorescence artefact?]	0	0
SMILES	ERa SRC1 inh	MRP reversal	ERa SRC1 pot	MRP1 act	ERb coact inh
O=C(NCc1ccc2c(c1)OCO2)c1cc2ncc(Br)cn2n1	79.7[fluorescence artefact?]	0	0	0	77.9[fluorescence artefact?]
COc1ccccc1NCCC(=O)OCC(=O)NCc1ccco1	77.4[fluorescence artefact?]	0	0	0	61.3[fluorescence artefact?]
Cc1cc(N2C(=O)C=CC2=O)c([N+](=O)[O-])cc1C	-	-	-	0	-
Cc1c(C(=O)OC2CCC(C)CC2)[nH]c2c1C(=O)CCC2 (centres undefined)	0	0	0	5.2	0
O=C(CSc1ccc(Cl)cc1)c1ccco1	80[fluorescence artefact?]	0	0	0	81
COCCNC(=O)C(c1ccc(C)o1)N(C(=O)c1snc(C(N)=O)c1N)c1cc(C)cc(C)c1 (centres undefined)	0	0	0	0	99[fluorescence artefact?]
CCOc1ccccc1N(C(=O)c1snc(C(N)=O)c1N)C(C(=O)NCCC(C)C)c1ccco1 (centres undefined)	0	0	0	5.3	0
Cc1ccc(NC(=O)COC(=O)C2(c3ccc(Cl)cc3)CCCC2)cc1	-	-	-	0	-
COc1ccccc1-c1nc(-c2cccc(C)c2)no1	0	0	0	0	0
O=c1[nH]c2cc3c(cc2cc1C(c1nnnn1C1CCCCC1)N1CCSCC1)OCCO3 (centres undefined)	0	0	254[fluorescence artefact?]	0	0
CCOC(=O)c1c(C)[nH]c(C(=O)OCCOc2ccccc2C)c1C	-	-	-	0	-
CCOC(=O)Cc1csc(NC(=O)c2ccc(Br)s2)n1	0	0	0	0	0

Source: PubChem BioAssay (several laboratories)
